According to paper PMC7826789 (International Journal of Molecular Sciences, 2021):

tested on: T1, AMPK-alpha1; conditions: Compound Concentration (nM):1000
T1 construct: gene PRKAA1
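Also: KINOMEscan scanMAX binding as percent activity remaining versus control; lower means stronger binding.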

Row | Compound | Percent Control [%]
1 | Cl.O=C(Nc1ccc(Oc2ccc3[nH]c(NC(=O)c4ccco4)nc3c2)cc1)Nc1cc(C(F)(F)F)ccc1F [GW683134A] | 67
2 | O=C(Nc1n[nH]c2nc(-c3ccc(O)cc3)c(Br)cc12)C1CC1 [SB-725317] | 100
3 | COc1cc2ncnc(Nc3ccc4c(cnn4Cc4ccccc4)c3)c2cc1OC.Cl [GW282449A] | 100
4 | CN(C)CCNC(=O)Nc1ccc(N(C)c2ccnc(Nc3ccc(CS(C)(=O)=O)cc3)n2)cc1.Cl [GW830900A] | 87
5 | CC1=C(C(=O)Nc2ccc3[nH]ncc3c2)C(c2ccc(Cl)c(Cl)c2)CC(=O)N1 (stereo not drawn) [GSK299115A] | 67
6 | COc1ccc(COc2ccc(Cc3cnc(N)nc3N)cc2OC)cc1 [GW632580X] | 89
7 | CCS(=O)(=O)c1ccc(OC)c(Nc2ncc(-c3cccc(F)c3)o2)c1 [GW621970X] | 100
8 | COc1cc(/C=N/Nc2ncnc3[nH]ncc23)ccc1O [GW578748X] | 79
9 | C/C(Nc1ccc(S(N)(=O)=O)cc1)=C1/C(=O)Nc2ccccc21 [GW335962X] | 78
10 | CN1CCN(C(=O)c2ccc(NC(=O)Nc3ccc(N(C)c4ccnc(Nc5ccc(CS(C)(=O)=O)cc5)n4)cc3)cc2)CC1.Cl [GW830263A] | 82
11 | CC1=C(C(=O)Nc2ccc3[nH]ncc3c2)C(c2ccc3ccccc3c2)CC(=O)N1 (stereo not drawn) [GSK270822A] | 76
12 | COc1ccc2cc(-c3c(-c4ccncc4)nc(-c4ccc(S(C)(=O)=O)cc4C)n3C)ccc2c1 [SB-633825] | 53
